Measurements reported in PubChem BioAssay (Tox21).
Several values for one entry are separate records, joined by “and”; a condition that tells them apart may be missing. Equal entries are not always repeated. Results filed as inconclusive are left out. Where a structure was tested more than once in an assay, its records may differ in their call. Activity calls are given as the source filed them. Calls come from the whole dose curve; as a rule, active = well fitted curve in the direction sought with a large enough effect in the repeat runs; inconclusive = weak or mixed curves; inactive = no such curve, though single readings can be large; an effect the other way counts as inactive or inconclusive.

Legend:
[1] = A CellTox Green Cytotoxicity Assay to monitor cytotoxicity in HepG2 cells - 32 hour (AID 1224883); note: nearly all actives have a fitted effect of over 50% in size; note: potency is the fitted concentration of half-maximal effect
Summary of the method: (§1)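 Read-out is fluorescence of a cyanine dye excluded from live cells that stains DNA of dead HepG2 cells, with signal proportional to cytotoxicity. Plates were read at 0, 8, 16, 24, 32 and 40 h after compound addition.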

[2] = A CellTox Green Cytotoxicity Assay to monitor cytotoxicity in HEK293 cells - 8 hour (AID 1224884); note: nearly all actives have a fitted effect of over 35% in size
Summary of the method: (§2)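 Nonlytic real-time cytotoxicity: HEK293 + CellTox Green reagent plated, 5 h preincubation, pintool compound addition (23 nL in DMSO), 37 C for 40 h, fluorescence measured at successive time points.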

[3] = qHTS RealTime-Glo MT Cell Viability Assay in HepG2 cells - 16 hour (AID 1224885); note: nearly all actives have a fitted effect of over 50% in size
Summary of the method: (§3)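 Tox21 10K library screened in qHTS format on HepG2 cells carrying RealTime-Glo reagents. Compounds were added after a 5 h preincubation, and the luminescent signal from continuous culture was measured repeatedly during 40 h treatment.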

[4] = qHTS RealTime-Glo MT Cell Viability Assay in HEK293 cells - 24 hour (AID 1224886); note: nearly all actives have a fitted effect of over 50% in size; note: potency is the fitted concentration of half-maximal effect; for activity change, negative = cytotoxicity: top concentration of the series differs between compounds
Summary of the method: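 Luminescence generated by NanoLuc from substrate produced by living HEK293 cells served as the viability signal. Each value reflects the reading at its stated time point during continuous 40 h compound exposure at 37 C.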

[5] = qHTS RealTime-Glo MT Cell Viability Assay in HEK293 cells - 8 hour (AID 1224887); note: nearly all actives have a fitted effect of over 50% in size; note: potency is the fitted concentration of half-maximal effect; for activity change, negative = cytotoxicity: top concentration of the series differs between compounds
Summary of the method: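 Cells were seeded together with NanoLuc luciferase and a prosubstrate that viable cells reduce to a luciferase substrate. After a 5 h incubation at 37 C/5% CO2, compounds were added and luminescence was measured repeatedly during 40 h of treatment.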

[6] = A CellTox Green Cytotoxicity Assay to monitor cytotoxicity in HEK293 cells - 16 hour (AID 1224888); note: nearly all actives have a fitted effect of over 35% in size
Summary of the method: as §2

[7] = qHTS RealTime-Glo MT Cell Viability Assay in HepG2 cells - 0 hour (AID 1224889); note: nearly all actives have a fitted effect of over 50% in size
Summary of the method: as §3

[8] = A CellTox Green Cytotoxicity Assay to monitor cytotoxicity in HepG2 cells - 8 hour (AID 1224890); note: nearly all actives have a fitted effect of over 45% in size; note: potency is the fitted concentration of half-maximal effect
Summary of the method: as §1

[9] = qHTS assay to identify small molecule antagonists of the estrogen receptor alpha (ER-alpha) signaling pathway using the BG1 cell line in the presence of 0.1 nM 17-beta-estradiol - cell viability counter screen (AID 1259241); note: nearly all actives have a fitted effect of over 40% in size; note: potency is the fitted concentration of half-maximal effect
Summary of the method: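 Live-cell protease activity (CellTiter-Fluor fluorescence, 30 min) was read in the same wells after VM7Luc4E2 cells had been exposed to compounds with 0.1 nM 17beta-estradiol for 22 hr at 37C.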

[10] = A CellTox Green Cytotoxicity Assay to monitor cytotoxicity in HepG2 cells - 0 hour (AID 1224882); note: nearly all actives have a fitted effect of over 35% in size
Summary of the method: as §1
% is set by controls: 0 for no effect and ±100 for the full control effect.

O=C(O)CCn1c2c(c3ccccc31)C[C@H](NS(=O)(=O)c1ccc(F)cc1)CC2
inactive: Potency [1] | Potency [2] | Potency [3] | Potency [4] | Potency [5] | Potency [6] | Potency [7] | Potency [8] | Potency [9]

Cc1ccc(N)cc1O
inactive: Potency [10] | Potency [3] | Potency [5] | Potency [7] | Potency [8]
active: Potency [9] 61.1 µM

Nc1cc(Cl)c([N+](=O)[O-])cc1O
inactive: Potency [10] | Potency [3] | Potency [6] | Potency [7] | Potency [8]

Oc1cc2ccccc2cc1O
inactive: Potency [10] | Potency [3] | Potency [7] | Potency [8] | Potency [9]

O=C1OC(=O)c2cccc3cccc1c23
inactive: Potency [10] | Potency [3] | Potency [4] | Potency [5] | Potency [6] | Potency [7] | Potency [8] | Potency [9]

CCCCCCOc1ccc(O)cc1
active: Potency [4] 61.7 nM | Potency [5] 0.0617 µM | Potency [8] 24.5 µM
inactive: Potency [10] | Potency [2] | Potency [6] | Potency [7] | Potency [9]

O=C(O)c1cccc(Cl)n1
inactive: Potency [10] | Potency [3] | Potency [4] | Potency [5] | Potency [7] | Potency [8] | Potency [9]

S=P(N1CC1)(N1CC1)N1CC1
inactive: Potency [10] | Potency [3] | Potency [5] | Potency [6] | Potency [7] | Potency [8] | Potency [9]

CCOB(OCC)OCC
inactive: Potency [10] | Potency [2] | Potency [3] | Potency [6] | Potency [7] | Potency [8] | Potency [9]

C=C/C=C/C=C/CCCCC
inactive: cytotoxicity increase [1] -4.15% [at 15.8 µM] | cytotoxicity increase [2] -3.53% [at 15.8 µM] | activity change, negative = cytotoxic [3] -10.1% [at 15.8 µM] | activity change, negative = cytotoxicity [4] 13% [at 15.8 µM] | activity change, negative = cytotoxicity [5] -1.22% [at 15.8 µM] | activity change [6] -0.0444% [at 15.8 µM, stronger effect = higher value] | activity change, negative = cytotoxicity [7] -16.9% [at 15.8 µM] | cytotoxicity increase [8] -1.01% [at 15.8 µM] | activity change, negative = cytotoxicity [9] -4.24% [at 19 µM]

C/C=C/CO
inactive: Potency [1] | Potency [2] | Potency [3] | Potency [4] | Potency [5] | Potency [6] | Potency [7] | Potency [8] | Potency [9]

CCCCCCCOC(=O)c1ccc(O)cc1
inactive and 38.9 µM (active): Potency [8]
inactive: Potency [2] | Potency [3] | Potency [6] | Potency [7] | Potency [9]
active: Potency [1] 24.5 µM | Potency [4] 24.6 µM and 21.9 µM | Potency [5] 21.9 µM

CCCC(=O)OCC(COC(=O)CCC)OC(=O)CCC
inactive: Potency [1] | Potency [2] | Potency [3] | Potency [4] | Potency [5] | Potency [6] | Potency [7] | Potency [8] | Potency [9]

CCCCCCC(C)OC(=O)COc1nc(F)c(Cl)c(N)c1Cl (stereo not drawn)
inactive: Potency [10] | Potency [3] | Potency [6] | Potency [7] | Potency [8] | Potency [9]

CCCC(C)CCC(C)=O (stereo not drawn)
inactive: Potency [1] | Potency [2] | Potency [3] | Potency [5] | Potency [6] | Potency [7] | Potency [8] | Potency [9]

CC(C)(c1cc(Br)c(O)c(Br)c1)c1cc(Br)c(O)c(Br)c1
inactive: Potency [2] | Potency [3] | Potency [4] | Potency [5] | Potency [6] | Potency [7] | Potency [8] | Potency [9]

NC(=O)C(=O)N/N=C/c1ccc([N+](=O)[O-])o1
inactive: Potency [2] | Potency [3] | Potency [4] | Potency [5] | Potency [6] | Potency [7] | Potency [8] | Potency [9]

CCCCOCC
inactive: Potency [3] | Potency [6] | Potency [7] | Potency [8] | Potency [9]
